From PubChem BioAssay come the findings set out here.

Assay [1] deals with PRMT1 (protein arginine N-methyltransferase 1). Put plainly: PRMT1 binders on small-molecule microarrays, primary screen, biochemical, small-molecule microarray, 635 nm fluorescence (AID 1088).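 Also: binding of Prmt1 protein to compounds spotted on small-molecule microarray slides.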 As to conditions: small-molecule microarray binding, higher = more signal.
The nature of assay [2]: yeast growth modulation, basal conditions, primary screen, YJM789 clinical isolate, OD600, 24 h (AID 1089).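 Also: growth of clinical yeast isolate S. cerevisiae YJM 789 seeded 1000 cells per well; test concentration not given here.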 The conditions noted are these: S. cerevisiae YJM789 growth, higher = more signal, called active from +8 up or from −8 down.
Assay [3] can be described thus: fission yeast growth modulation, primary screen, strain 972, OD600, 24 h, no modulator (AID 1090).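 Also: basal condition with compound alone and no growth modifier present; test concentration not given here.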 The conditions noted are these: S. pombe 972 growth, higher = more signal, called active from +8 up or from −8 down.
The nature of assay [4]: S. cerevisiae growth modulation with rapamycin, primary screen, strain BY4716, OD600, 96 h (AID 1091). Also: test concentration not given here. The conditions noted are these: higher = more signal, called active from +8 up or from −8 down.
Assay [5] deals with Torsin-1A-interacting protein 2 (Homo sapiens) (UniProt Q8NFQ8). Nature of the assay: LULL1 binders on small-molecule microarray, primary screen, cell lysate, human LULL1 lysate, 635/667 nm fluorescence (AID 1092).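 Also: probe is lysate of COS7 cells overexpressing human LULL1; score merges per-feature 667 nm fluorescence with signal-to-noise.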 As to conditions: hLULL1 lysate binding, 635 nm fluorescence, higher = more signal.
Assay [6] can be described thus: E. coli growth modulation, two-sided OD650, primary screen, E. coli filamentation project, strain DRC41, 24 h (AID 1093).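 Also: MC1000 strain lacking acrAB efflux and sulA so SOS filamentation is blocked; test concentration not given here.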 The conditions noted are these: OD650, 24 h, higher = more signal, called active from +8 up or from −8 down.
Assay [7] in a line: small-molecule microarray binders of probe aLefty2, primary screen, biochemical, biotinylated probe, 635/667 nm fluorescence (AID 1094).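 Also: score merges spot fluorescence near 667 nm with spot signal-to-noise ratio.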 The conditions noted are these: higher = more signal.
The test system of assay [8] is Noggin (protein binding on small-molecule microarray). Put plainly: Noggin binders on small-molecule microarray, primary screen, biochemical, 635/667 nm fluorescence (AID 1095).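 Also: score merges 667 nm feature fluorescence with signal to noise over triplicate slides.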 As to conditions: 635 nm fluorescence, higher = more signal.
For assay [9], the target named is Neurogenic locus notch homolog protein 3 (Homo sapiens) (UniProt Q9UM47). Nature of the assay: NOTCH3 binders on small-molecule microarray, primary screen, biochemical, 635/667 nm fluorescence (AID 1096). The conditions noted are these: NOTCH3 binding, 635 nm fluorescence, higher = more signal.
A short description of assay [10]: small-molecule microarray binders of probe aEGFR, primary screen, biochemical, biotinylated probe, 635/667 nm fluorescence (AID 1097).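 Also: probe is a biotinylated anti-EGFR antibody binding compounds printed on slides; score combines fluorescence near 667 nm and signal to noise of each spot.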 The conditions noted are these: higher = more signal.
For assay [11], the system named is Plasmodium falciparum Sir2 (PF13_0152, Sir2A). Nature of the assay: pfSir2 binders on small-molecule microarrays, primary screen, biochemical, small-molecule microarray, 635 nm fluorescence (AID 1098).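 Also: score merges spot fluorescence intensity with its signal-to-noise ratio.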 As to conditions: small-molecule microarray binding, fluorescence 635 nm; higher = more signal.
Assay [12] can be described thus: small-molecule microarray binders of probe aDKK1, primary screen, biochemical, biotinylated probe, 635/667 nm fluorescence (AID 1099).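 Also: score merges 667nm spot fluorescence with signal to noise across triplicate slides; reference of the scale not given here.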 The conditions noted are these: higher = more signal.
Assay [13] is described as follows: small-molecule microarray binders of probe aCHRDL2, primary screen, biochemical, biotinylated probe, 635/667 nm fluorescence (AID 1100). The conditions noted are these: higher = more signal.
The nature of assay [14]: splicing luciferase reporter signal modulators, primary screen, spliceosome inhibition project, cell-based, HEK293, splice +/- reporter (AID 1101).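 Also: HEK293 cells carrying a splicing-competent luciferase reporter gene; test concentration not given here.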 As to conditions: luminescence, 24 h, higher = more signal, called active from +8 up or from −8 down. Background: Reporter assays use an easily measured gene product as a stand-in for the process of interest.
Assay [15] concerns the target Fibroblast growth factor 10 (Homo sapiens) (UniProt O15520). Put plainly: FGF10 binders on small-molecule microarrays, primary screen, biochemical, small-molecule microarray, 635 nm fluorescence (AID 1102). As to conditions: FGF10 binding, fluorescence 635 nm, higher = more signal.
Assay [16] concerns glycogen synthase kinase-3 (GSK3A per assay name; protocol says GSK3B). Nature of the assay: GSK3 binders on small-molecule microarrays, primary screen, biochemical, small-molecule microarray, 635 nm fluorescence, GSK3A (AID 1103). Also: the record names both GSK3A and GSK3B. The conditions noted are these: small-molecule microarray binding, fluorescence 635 nm; higher = more signal.
The target in assay [17] is Epidermal growth factor receptor (Homo sapiens) (UniProt P00533). Nature of the assay: EGFR binders on small-molecule microarrays, primary screen, biochemical, small-molecule microarray, 635 nm fluorescence (AID 1104).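 Also: score merges 667 nm emission intensity with spot signal to noise over triplicate slides.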 As to conditions: EGFR binding, higher = more signal.
Assay [18] addresses Follistatin-related protein 3 (Homo sapiens) (UniProt O95633). Nature of the assay: FSTL3 binders on small-molecule microarrays, primary screen, biochemical, small-molecule microarray, 635 nm fluorescence (AID 1105).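 Also: score merges emission near 667 nm and signal to noise per printed spot across three slides.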 The conditions noted are these: FSTL3 binding, higher = more signal.
Assay [19] deals with Dickkopf-related protein 1 (Homo sapiens) (UniProt O94907). Nature of the assay: DKK1 binders on small-molecule microarrays, primary screen, biochemical, small-molecule microarray, 635 nm fluorescence scan (AID 1106).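 Also: score merges emission near 667 nm with signal to noise over three replicate slides.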 The conditions noted are these: DKK1 binding, higher = more signal.
Assay [20] has as its system Inhibin beta A chain (activin A). Nature of the assay: INHBA (activin A) binders on microarrays, primary screen, biochemical, small-molecule microarray, 635 nm fluorescence scan (AID 1107).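 Also: mouse activin A protein probed at 4.33 µg/mL on printed slides; score merges bound-protein fluorescence near 667 nm with spot signal-to-noise.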 As to conditions: small-molecule microarray binding, higher = more signal.

SMILES strings stand for the structures. Active and inactive are the calls of the source.

Neurogenic locus notch homolog protein 3 (Homo sapiens), sequence (Q9UM47 whole entry, looked up): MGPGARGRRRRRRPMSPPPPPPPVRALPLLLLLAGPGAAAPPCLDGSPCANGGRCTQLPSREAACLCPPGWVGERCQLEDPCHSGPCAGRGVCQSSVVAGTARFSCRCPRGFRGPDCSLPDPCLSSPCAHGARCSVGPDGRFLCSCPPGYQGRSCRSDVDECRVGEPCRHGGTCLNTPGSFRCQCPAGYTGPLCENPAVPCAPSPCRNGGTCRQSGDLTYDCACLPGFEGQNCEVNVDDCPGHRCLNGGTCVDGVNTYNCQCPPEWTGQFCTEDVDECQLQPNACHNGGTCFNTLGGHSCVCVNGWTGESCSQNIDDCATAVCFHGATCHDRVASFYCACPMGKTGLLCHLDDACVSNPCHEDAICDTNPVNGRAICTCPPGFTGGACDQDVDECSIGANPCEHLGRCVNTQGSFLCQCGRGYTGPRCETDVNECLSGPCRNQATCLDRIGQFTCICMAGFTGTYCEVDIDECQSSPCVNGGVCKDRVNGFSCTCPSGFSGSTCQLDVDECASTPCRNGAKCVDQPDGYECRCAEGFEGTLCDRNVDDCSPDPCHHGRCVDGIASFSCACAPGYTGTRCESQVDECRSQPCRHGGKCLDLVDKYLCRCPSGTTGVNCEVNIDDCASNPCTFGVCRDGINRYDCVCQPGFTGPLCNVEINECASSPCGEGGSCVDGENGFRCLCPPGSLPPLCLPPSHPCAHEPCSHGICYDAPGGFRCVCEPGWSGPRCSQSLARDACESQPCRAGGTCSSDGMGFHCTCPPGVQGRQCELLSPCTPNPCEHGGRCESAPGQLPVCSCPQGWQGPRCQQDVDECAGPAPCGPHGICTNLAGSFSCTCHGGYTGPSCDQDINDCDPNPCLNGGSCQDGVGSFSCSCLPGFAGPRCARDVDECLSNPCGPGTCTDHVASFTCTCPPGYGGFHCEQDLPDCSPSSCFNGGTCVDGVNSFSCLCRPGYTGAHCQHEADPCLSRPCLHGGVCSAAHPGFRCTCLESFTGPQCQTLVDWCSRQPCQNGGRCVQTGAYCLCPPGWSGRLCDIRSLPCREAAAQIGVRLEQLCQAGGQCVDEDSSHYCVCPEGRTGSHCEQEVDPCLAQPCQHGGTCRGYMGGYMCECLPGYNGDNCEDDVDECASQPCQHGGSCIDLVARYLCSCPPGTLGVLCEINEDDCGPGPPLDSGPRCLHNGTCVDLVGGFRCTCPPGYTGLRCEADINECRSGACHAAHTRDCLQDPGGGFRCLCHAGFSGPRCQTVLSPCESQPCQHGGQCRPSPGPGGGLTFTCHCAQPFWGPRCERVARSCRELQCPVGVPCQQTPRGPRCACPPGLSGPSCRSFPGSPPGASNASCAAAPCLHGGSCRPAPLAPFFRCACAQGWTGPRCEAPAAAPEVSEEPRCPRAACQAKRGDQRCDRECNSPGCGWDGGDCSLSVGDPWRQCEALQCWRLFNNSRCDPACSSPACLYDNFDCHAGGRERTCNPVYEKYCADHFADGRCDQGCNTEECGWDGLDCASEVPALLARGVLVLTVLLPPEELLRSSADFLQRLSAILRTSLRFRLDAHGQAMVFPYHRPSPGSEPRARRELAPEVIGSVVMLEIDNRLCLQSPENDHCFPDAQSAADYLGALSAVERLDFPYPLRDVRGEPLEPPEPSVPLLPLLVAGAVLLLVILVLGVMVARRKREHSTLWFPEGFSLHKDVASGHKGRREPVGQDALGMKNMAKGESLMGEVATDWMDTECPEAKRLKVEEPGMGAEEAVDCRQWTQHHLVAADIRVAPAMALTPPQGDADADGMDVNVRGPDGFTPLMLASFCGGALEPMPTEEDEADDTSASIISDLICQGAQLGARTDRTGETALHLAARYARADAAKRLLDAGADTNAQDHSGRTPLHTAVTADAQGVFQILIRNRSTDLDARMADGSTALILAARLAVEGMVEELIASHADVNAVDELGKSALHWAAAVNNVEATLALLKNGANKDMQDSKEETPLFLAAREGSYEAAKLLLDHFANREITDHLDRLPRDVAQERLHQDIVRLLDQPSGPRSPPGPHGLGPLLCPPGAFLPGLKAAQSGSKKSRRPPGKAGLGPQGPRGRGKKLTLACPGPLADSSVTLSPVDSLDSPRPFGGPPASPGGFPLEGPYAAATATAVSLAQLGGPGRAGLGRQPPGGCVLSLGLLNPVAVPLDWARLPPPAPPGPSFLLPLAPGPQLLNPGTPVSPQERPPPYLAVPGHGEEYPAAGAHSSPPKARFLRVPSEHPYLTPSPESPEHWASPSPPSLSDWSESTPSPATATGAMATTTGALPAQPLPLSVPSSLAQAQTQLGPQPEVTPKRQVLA
Dickkopf-related protein 1 (Homo sapiens), sequence (O94907 whole entry, looked up): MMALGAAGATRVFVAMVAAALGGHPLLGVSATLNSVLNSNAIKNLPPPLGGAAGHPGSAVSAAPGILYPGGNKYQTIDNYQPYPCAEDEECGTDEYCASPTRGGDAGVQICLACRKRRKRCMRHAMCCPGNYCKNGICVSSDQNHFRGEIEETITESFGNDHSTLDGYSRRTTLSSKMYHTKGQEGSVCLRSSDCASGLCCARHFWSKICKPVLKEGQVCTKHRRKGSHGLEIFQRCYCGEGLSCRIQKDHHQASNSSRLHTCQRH
Follistatin-related protein 3 (Homo sapiens), sequence (O95633 whole entry, looked up): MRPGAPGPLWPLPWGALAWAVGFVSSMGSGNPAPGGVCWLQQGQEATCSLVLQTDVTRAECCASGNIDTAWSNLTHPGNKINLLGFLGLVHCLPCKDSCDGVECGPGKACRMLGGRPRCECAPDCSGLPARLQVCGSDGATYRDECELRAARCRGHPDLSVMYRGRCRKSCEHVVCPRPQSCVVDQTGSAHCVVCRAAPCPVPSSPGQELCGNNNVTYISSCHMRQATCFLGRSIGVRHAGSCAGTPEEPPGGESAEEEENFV
Fibroblast growth factor 10 (Homo sapiens), sequence (O15520 whole entry, looked up): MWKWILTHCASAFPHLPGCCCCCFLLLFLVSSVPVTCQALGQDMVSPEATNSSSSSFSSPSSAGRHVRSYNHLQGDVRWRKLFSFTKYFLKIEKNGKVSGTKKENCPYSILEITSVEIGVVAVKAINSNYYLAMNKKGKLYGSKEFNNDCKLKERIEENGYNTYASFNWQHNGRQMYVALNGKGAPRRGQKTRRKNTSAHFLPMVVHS
Torsin-1A-interacting protein 2 (Homo sapiens), sequence (Q8NFQ8 whole entry, looked up): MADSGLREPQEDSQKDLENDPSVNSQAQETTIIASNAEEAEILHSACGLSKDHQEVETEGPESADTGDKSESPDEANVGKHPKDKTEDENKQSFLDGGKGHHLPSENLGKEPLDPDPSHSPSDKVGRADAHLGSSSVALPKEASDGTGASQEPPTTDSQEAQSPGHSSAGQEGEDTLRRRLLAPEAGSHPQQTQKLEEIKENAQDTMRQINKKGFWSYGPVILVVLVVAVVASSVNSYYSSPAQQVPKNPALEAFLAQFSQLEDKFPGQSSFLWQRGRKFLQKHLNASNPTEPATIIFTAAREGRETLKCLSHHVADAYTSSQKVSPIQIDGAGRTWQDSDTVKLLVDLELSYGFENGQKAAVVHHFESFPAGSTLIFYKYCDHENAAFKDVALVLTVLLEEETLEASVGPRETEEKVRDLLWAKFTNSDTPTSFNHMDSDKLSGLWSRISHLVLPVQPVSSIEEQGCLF
Epidermal growth factor receptor (Homo sapiens), sequence (P00533 whole entry, looked up): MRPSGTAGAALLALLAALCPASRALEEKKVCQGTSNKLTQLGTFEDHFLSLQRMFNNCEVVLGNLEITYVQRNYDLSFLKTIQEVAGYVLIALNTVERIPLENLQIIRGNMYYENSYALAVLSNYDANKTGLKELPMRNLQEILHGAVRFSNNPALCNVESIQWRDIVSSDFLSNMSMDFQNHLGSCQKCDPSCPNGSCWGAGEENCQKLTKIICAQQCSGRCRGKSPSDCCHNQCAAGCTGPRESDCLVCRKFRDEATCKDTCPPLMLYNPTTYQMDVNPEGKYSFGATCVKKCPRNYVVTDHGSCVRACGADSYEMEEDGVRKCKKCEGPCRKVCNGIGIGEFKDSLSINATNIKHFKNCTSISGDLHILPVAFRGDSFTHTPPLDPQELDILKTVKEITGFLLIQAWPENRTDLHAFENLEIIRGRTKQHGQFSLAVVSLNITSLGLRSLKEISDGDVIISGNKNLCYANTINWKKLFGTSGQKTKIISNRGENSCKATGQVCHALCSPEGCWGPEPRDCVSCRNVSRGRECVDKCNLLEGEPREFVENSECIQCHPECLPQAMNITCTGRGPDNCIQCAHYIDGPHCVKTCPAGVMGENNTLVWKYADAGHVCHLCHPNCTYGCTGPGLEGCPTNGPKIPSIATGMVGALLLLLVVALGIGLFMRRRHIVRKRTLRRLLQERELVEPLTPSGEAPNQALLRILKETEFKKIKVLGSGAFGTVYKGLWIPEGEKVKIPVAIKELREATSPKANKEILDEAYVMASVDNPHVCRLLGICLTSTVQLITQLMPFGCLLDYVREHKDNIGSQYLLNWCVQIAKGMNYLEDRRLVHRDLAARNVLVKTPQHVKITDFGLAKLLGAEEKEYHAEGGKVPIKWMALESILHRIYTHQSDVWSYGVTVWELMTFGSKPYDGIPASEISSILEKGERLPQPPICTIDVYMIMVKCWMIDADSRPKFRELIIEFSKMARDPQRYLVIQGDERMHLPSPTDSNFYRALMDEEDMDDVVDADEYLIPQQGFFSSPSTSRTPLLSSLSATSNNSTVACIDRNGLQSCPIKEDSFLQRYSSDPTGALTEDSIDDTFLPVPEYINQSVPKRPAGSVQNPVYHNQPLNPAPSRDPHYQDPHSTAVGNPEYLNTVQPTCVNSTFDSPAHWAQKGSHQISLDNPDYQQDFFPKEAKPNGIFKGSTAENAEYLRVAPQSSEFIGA

As for `CC(=O)OC[C@H]1O[C@@H](ON=C[C@@H](C)[C@H](OCc2ccccc2)C(C)C)[C@H](OC(C)=O)[C@@H](OC(C)=O)[C@@H]1OC(C)=O`, the composite z-score is 1.48 in assay [1]; -1.59 in [5]; -0.114 in assay [7]; 0.605 in assay [8]; 0.751 in [9]; 0.0359 in assay [10]. Moreover, the composite z-score was -0.0075 in [11]; 0.129 in [12]; 0.169 in assay [13]; -0.167 in assay [15]; 0.623 in [16]; 0.338 in assay [17]. In addition, the figures for the composite z-score in assay [18], in assay [19] and in [20] were -0.39, -1.22 and -1.82, respectively. The z-score was 0.475 (inactive) in [2]; 0.0572 (inactive) in assay [3]; -0.17 (inactive) in assay [4]; -0.057 (inactive) in assay [6]; 0.14 (inactive) in assay [14].
Consider `COC(=O)[C@@]1(Cc2ccc(OC)cc2)[C@H]2c3cc(C(=O)N4CCCC4)n(Cc4cc(F)c(F)c(F)c4)c3C[C@H]2CN1C(=O)c1ccccc1`, for which the composite z-score was 1.25 in assay [1]; 3.39 in [5]; 1.44 in assay [7]; -0.131 in assay [8]; 1.01 in assay [9]; 1.17 in [10]. In addition, the composite z-score worked out at 1.08 in [11]; 2.47 in [12]; 1.59 in assay [13]; 1.15 in assay [15]; 1.3 in [16]; 1.12 in [17]. The composite z-score is 1.32 in assay [18], -0.279 in assay [19] and 0.835 in assay [20]. For the same molecule, the z-score in [2] is 0.68 (inactive); in assay [3] it was 1.39 (inactive); in assay [4], 7.41 (inactive); in assay [6] it was -1.19 (inactive); in [14], -1.28 (inactive).
For `O=C1O[C@@H](c2ccccc2)[C@@H](c2ccccc2)N2[C@@H](c3ccc(OCCO)cc3)[C@]3(C(=O)Nc4ccccc43)[C@@H](C(=O)N3CCN(c4ncccn4)CC3)[C@H]12`, the composite z-score in assay [1] stood at 1.53; in [5] it was 2.97; in assay [7] it was 1.04; in assay [8], 0.952; in assay [9], 1.1; in [10] it was 0.0679. The composite z-score in assay [11] was 1.4; in assay [12], 0.556; in assay [13], -0.0223; in [15], 0.69; in assay [16], 1.22; in assay [17], 0.774. Also, the composite z-score in [18] is 1.23; in assay [19], 0.886; in assay [20], 0.38. The z-score in [2] is 1.94 (inactive); in assay [3], 1.4 (inactive); in assay [4] it was 4.77 (inactive); in [6], 0.856 (inactive); in [14], -0.0125 (inactive).
For the molecule `CC(C)=CCCC(C)=CCON=C1[C@H]2CCn3c(=O)n(C)c(=O)n3[C@H]2[C@H](O)[C@@H]2O[C@H]12`, the composite z-score was determined as 1.14 in assay [1]; 0.393 in assay [5]; 0.0315 in assay [7]; 1.18 in assay [8]; 0.651 in assay [9]; 0.081 in assay [10]. Further, the composite z-score was 0.819 in assay [11]; -0.317 in [12]; -0.378 in assay [13]; 0.868 in [15]; 1.26 in assay [16]; 0.779 in assay [17]. Also, the composite z-score in assay [18] was 1.05; in assay [19] it was 0.921; in assay [20] it was 0.832. For the same molecule, the z-score in assay [2] is -0.0766 (inactive); in assay [3], 0.418 (inactive); in assay [4], 0.407 (inactive); in assay [6], 0.604 (inactive); in assay [14], 0.709 (inactive).
With `N#Cc1ccc(NN2C(C(O)c3cc(C(F)(F)F)cc(C(F)(F)F)c3)C=CC3C(=O)N(c4ccccc4)C(=O)C32)cc1` (stereo not given), the composite z-score in assay [1] was 1.34; in assay [5] it was 3.45; in assay [7], 0.135; in assay [8], 0.0695; in [9] it was 1.05; in [10] it was 0.0731. The composite z-score in assay [11] is 0.666; in assay [12], 0.175; in assay [13], 1.04; in assay [15], 1.03; in [16] it was 1.28; in assay [17], 0.292. Further, the composite z-score is 1.02 in assay [18], -0.62 in assay [19] and 0.733 in [20]. The z-score in assay [2] was 0.628 (inactive); in assay [3], 0.817 (inactive); in assay [4] it was 4.19 (inactive); in assay [6], -1.55 (inactive); in [14], 0.628 (inactive).
